Results published in PubChem BioAssay (NCI).
About 83,000 compounds went through this panel and 20% of them were active in at least one assay; those are over-represented in the sample as a whole.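 A percent growth of 40 corresponds to 60% growth inhibition; 0 means no net growth; -100 means all cells died. Active threshold: below 10.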 Unmarked numbers belong to inactive results. The source made the active and inactive calls.

Assays:
Assay in all cases: NCI-60 one-dose screen, 48 h (100 = growth as untreated, 0 = no growth, -100 = all killed)
Settings in all cases: 10 µM unless noted
T-47D breast = test system: T-47D breast
BT-549 breast = test system: BT-549 breast
MDA-MB-435 melanoma = test system: MDA-MB-435 melanoma
SW-620 colon = test system: SW-620 colon
MCF7 breast = test system: MCF7 breast
HCT-116 colon = test system: HCT-116 colon
HCC-2998 colon = test system: HCC-2998 colon
KM12 colon = test system: KM12 colon

Which growth (T-47D breast) does the source give for Cc1ccc(-c2nc([P+](c3ccccc3)(c3ccccc3)c3ccccc3)c(N3C[C@H]4C[C@H](C3)c3cccc(=O)n3C4)o2)cc1 here?
Its growth is 38.5%.

And the growth (BT-549 breast)?
Its growth is 56.2%.

What about the growth (MDA-MB-435 melanoma) of the same compound?
Its growth is 44.4%.

What about the growth (SW-620 colon) of the same compound?
The growth was 85.6%.

What about the growth (MCF7 breast) of the same compound?
Its growth is 67.3%.

And the growth (HCT-116 colon)?
Its growth is 88.2%.

What about the growth (HCC-2998 colon) of the same compound?
The growth was 71.3%.

And the growth (KM12 colon)?
The growth was 43.6%.

With COc1cc(-c2cc(-c3nc4ccc(F)cc4[nH]3)[nH]n2)cc(OC)c1OC as the compound, how does the growth (T-47D breast) read?
The growth was -21.3% (active).

And the growth (BT-549 breast)?
The growth was 6.58% (active).

And the growth (MDA-MB-435 melanoma)?
The growth was 5.65% (active).

And the growth (SW-620 colon)?
Its growth is 52.1%.

What about the growth (MCF7 breast) of the same compound?
The growth was 9.15% (active).

What about the growth (HCT-116 colon) of the same compound?
The growth was 31.2%.

And the growth (HCC-2998 colon)?
Its growth is 66.6%.

And the growth (KM12 colon)?
The growth was 12.9%.

Which results are given for CCCCC[C@H]1C/C=C2/C(=O)C=C[C@@H]2C/C=C\CCCC(=O)O[C@@H](CCCCC)C/C=C2/C(=O)C=C[C@@H]2C/C=C\CCCC(=O)O1?
growth (T-47D breast): -74.8% (active); growth (BT-549 breast): -72.9% (active); growth (MDA-MB-435 melanoma): -78.9% (active); growth (SW-620 colon): -54.1% (active); growth (MCF7 breast): -70.9% (active); growth (HCT-116 colon): -96.4% (active); growth (HCC-2998 colon): -79.5% (active); growth (KM12 colon): -86.3% (active)
